SMILES strings stand for the structures.

The source of these data is publication PMC5540273 (PLoS ONE, 2017).
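Further: KINOMEscan kinase panel screen.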

The subject of the assay is FGR. The conditions noted are these: concentration: 1 μM, replicates: in singlicate; n = 1.
Consider `O=C(NCCNc1ccnc(Nc2ccc(F)cc2)n1)c1cc2ccccc2s1` [GSK1379874], for which the “%Inh” value is given as 15%.
The result for `Cc1nnc(-c2ccc3occ(-c4ccc(C(C)O)cc4)c3c2)o1` (centres unmarked) reads 11%; that for `NS(=O)(=O)CCc1cccc(Nc2nccc(-c3c(-c4cccc(NC(=O)c5c(F)cccc5F)c4)nn4ccccc34)n2)c1` [GSK336735], 98.8%; that for `NS(=O)(=O)c1cccc(-c2ccc3nccc(-c4cccc(S(N)(=O)=O)c4)c3c2)c1` [GW867253], 0%.
The result for `Cc1nnc(-c2ccc(C)c(-c3ccc(C(=O)Nc4ccc(NS(C)(=O)=O)cc4)cc3)c2)o1` [GW702865] reads 24%; that for `Cl.Nc1ncnc2occ(-c3ccc(NC(=O)Nc4cc(C(F)(F)F)ccc4F)cc3)c12` [SB-707548], 41%.
On to `O=C(NCCCN1CCOCC1)c1cccc(Nc2nccc(Nc3ccc(Oc4ccccc4)cc3)n2)c1` [GW663929], for which the “%Inh” value was determined as 93.4%.
The result for `O=C(c1ccc(-c2cc(-c3c[nH]nc3-c3ccccn3)ccn2)cc1)N1CCOCC1` [GW812171] reads 0%; that for `CN1c2ccc(NCc3ccc(F)cc3)cc2-c2c(cnn2C)S1(=O)=O`, 0%.
Turning to `Cc1nnc(-c2ccc3ncc(-c4ccc(S(C)=O)cc4)n3c2)o1` (centres unmarked), the “%Inh” value is on record as 0%.
The same measure for `COc1cc2ncn(-c3cc(OCc4sccc4Cl)c(C(N)=O)s3)c2cc1OC` [GSK448459]: 9%; for `[2H]C([2H])(c1cccc(C(F)(F)F)c1C)n1ccn2c(=O)nc(N3CCOCC3)cc12` [GSK2336394]: 12%; for `Cl.Oc1cccc(Nc2ccnc3cc(-c4ccncc4)ccc23)c1` [GW494601]: 98.1%.
For the compound `CCc1nc(-c2cccc(C)c2)c(-c2ccnc(NCc3ccccc3)c2)s1`, the “%Inh” value is on record as 8%.
The same measure for `CN(C(=O)c1ccc(-c2cc(-c3c[nH]nc3-c3ccccn3)ccn2)cc1)C1CCOCC1` [GW810083]: 0%; for `O=C(NOCC1CC1)c1ccc(F)c(F)c1Nc1ccc(I)cc1Cl`: 0%; for `N#Cc1ccc(-c2cc(-c3c[nH]nc3-c3ccccn3)ccn2)cc1` [GW693028]: 21%.
The same measure for `CN1c2ccc(CNc3ccc(F)cc3)cc2-c2c(cnn2C)S1(=O)=O`: 0%; for `O=c1cc(N2CCOCC2)nc2n(Cc3cccc(C(F)(F)F)c3)ccn12` [GSK2297543]: 17%.
The result for `O=C(NCCNc1ccnc(Nc2ccc(F)cc2)n1)Nc1ccccc1F` [GSK1379880] reads 3%.
With `COc1cc2c(cc1OC[C@@H](O)CO)ncc1c3ccc(C#N)cc3[nH]c21`, the “%Inh” value is 30%.
The result for `CCCCCc1nc2c(N)ncnc2n1CCCCC` [SKF-97255] reads 7%; that for `O=C(Nc1cccc(-c2nn3ncccc3c2-c2ccnc(Nc3cccc(C(F)(F)F)c3)n2)c1)c1c(F)cccc1F` [GSK299495], 95.5%.
The result for `O=c1cc(N2CCOCC2)nc2n(Cc3cccc4ccccc34)ccn12` [GSK2333389] reads 9%.
The same measure for `Cc1c(Cn2c(C)nn3c(=O)cc(N4CCOC(C)C4)nc23)cccc1C(F)(F)F` (centres unmarked) [GSK2344444]: 0%; for `O=C1NC(=O)C(N2CCc3ccccc32)=C1c1cccc(Cl)c1` [SB-408010]: 22%.
As to `N#Cc1c(N2CCOCC2)sc(-c2ccn[nH]2)c1-c1ccc(Cl)cc1`, the “%Inh” value is 22%.
The result for `Cn1cc(-c2ccc3c(c2)CCN3C(=O)Cc2ccccc2Cl)c2c(N)ncnc21` [GSK2608885] reads 99%.
The same measure for `COc1cc(Nc2nccc(N3CCC(NC(=O)c4cccc(NC(C)=O)c4)C3)n2)cc(OC)c1OC` (centres unmarked) [GSK1379754]: 27%; for `COc1ccc(S(=O)(=O)NC2CCN(c3cc(C)nc(Nc4cccc(C#N)c4)n3)CC2)cc1.O=C(O)C(F)(F)F` [GSK1653539]: 33%; for `COc1cc2c(cc1OCCN1CCN(C)CC1)ncc1c3ccc(C#N)cc3[nH]c21`: 0%.
The result for `O=C(Nc1n[nH]c2cc(-c3cccc(F)c3)ccc12)C1CC1` [SB-735464] reads 33%; that for `Cc1cccc(-c2nc(Nc3ccc4ncsc4c3)c3ccccc3n2)n1` [GW867588], 17%; that for `Nc1nccc(-c2c(-c3ccc(F)cc3)ncn2C2CCN(CC(F)(F)F)CC2)n1` [SB-236560], 0%.
As to `COc1ccc(Nc2nccc(N3CCC(NC(=O)Nc4cccc(C(C)=O)c4)C3)n2)cc1` (centres unmarked) [GSK1379731], the “%Inh” value is recorded as 20%.
